Data from PubChem BioAssay (Tox21).
Results filed as inconclusive are left out. Values without a mark were called inactive. The call rests on the fitted dose curve; in most records, active means well fitted cell-killing curve with a large enough effect in the repeat runs; inconclusive means weak or mixed curves; inactive means flat fitted curve, though single readings scatter.

Test: qHTS RealTime-Glo MT Cell Viability Assay in HepG2 cells - 24 hour (AID 1224867); further: nearly all actives have a fitted effect of over 50% in size
Settings: RealTime-Glo luminescence; series mostly up to 76.8 µM; activity change, negative = cytotoxicity: at the top concentration
Description: U.S. Tox21 Program National Center for Advancing Translational Sciences [NCATS] NIH Chemical Genomics Center [NCGC] U.S. Environmental Protection Agency [EPA] National Institutes of Environmental Health Sciences [NIEHS] National Toxicology Program [NTP] U.S. Food and Drug Administration [FDA] Tox21 Assay Overview: Measure of cell viability is critical in the cell-base assay. Analysis of cell viability is necessary for the characterization of cell responses to cytotoxic drugs and environmental stress. A RealTime-Glo MT Cell Viability Assay to monitor cell viability in real time of continues cell culture during 40 hours of compound treatment was used to screen Tox21 10K library compounds in HepG2 cells. The RealTime-Glo MT Cell Viability Assay is a nonlytic, homogeneous, bioluminescent method to measure cell viability in real time using a simple, plate-based method. The assay involves adding NanoLuc luciferase and a cell-permeant prosubstrate to cells in culture. Viable cells reduce the proprietary prosubstrate to generate a substrate for NanoLuc luciferase. This substrate diffuses from cells into the surrounding culture medium, where it is rapidly used by the NanoLuc Enzyme to produce a luminescent signal. The signal correlates with the number of viable cells, making the assay well suited for cytotoxicity studies.
Tox21 Assay Protocol Summary: The mixture of HepG2 cell suspension and reagents were dispensed at 600cells/6 ul/well in 1536-well tissue culture treated black solid bottom plates using a Multidrop dispenser. After the assay plates were incubated at a 37 C/5% CO2 incubator for 5 hours, 23 nL of compounds dissolved in DMSO, positive and negative controls was transferred to the assay plate by a pintool work station. The plates were incubated at 37 C for 40 hours. The luminescence intensity were measured at 0h, 8h, 16h, 24h, 32h and 40h time points using ViewLux plate reader during compound treatment.
On the % scale 0 is the no-effect control and ±100 the full control effect.

Row | Structure (SMILES) | activity change, negative = cytotoxicity
1 | CCN(CC)C(=O)c1ccc(O)c(OC)c1 | -0.0655% [at 35.3 µM]
2 | C=CCn1c(=O)n([C@@H]2O[C@H](CO)[C@@H](O)[C@H]2O)c2nc(N)[nH]c(=O)c21 | 2.2% [at 35.3 µM]
3 | CC(C)(C)C(=O)/C=C/c1ccc(Cl)cc1 | 0.353%
4 | C#CC(O)CCCCC (stereo not given) | 4.49%
5 | Oc1ccc2c(c1)OC[C@@H](N1CCC(O)(c3ccc(F)cc3)CC1)[C@H]2O | -5.17% [at 35.3 µM]
6 | CC(=O)CCc1ccc(O)cc1 | -0.253%
7 | CC(C)=CC(=O)O | 1.47%
8 | NCCNC(=O)c1ccc(Cl)cn1 | 2.88% [at 35.3 µM]
9 | CCCCCCCCCCCCCCCCCCOCC(O)CO (stereo not given) | -11.3% [at 35.3 µM]
10 | C=C(C)[C@H]1CC=C(C)CC1 | -0.581%
11 | N#CCN(CC#N)CCN(CC#N)CC#N | -0.404%
12 | C1COCCO1 | -0.0801%
13 | NC(=O)Nc1nc2ccccc2[nH]1 | 0.605%
14 | C#CC(O)C(CC)CCCC (stereo not given) | -1.64%
15 | COC(=O)CCCCCCCCC(=O)OC | 3.02%
16 | CCn1c(=O)c2c(nc(/C=C/c3ccc(OC)c(OC)c3)n2C)n(CC)c1=O | -24.9% [at 35.3 µM]
17 | CCN(CC)S(=O)(=O)c1ccc(C(=O)O)cc1 | -0.88% [at 35.3 µM]
18 | COC(C(=O)O)c1ccccc1 (stereo not given) | 1.48%
19 | CCCCN(CCO)CCO | 2.29%
20 | C=C(C)C(=O)NCCC[N+](C)(C)C | 1.74%

Row | Structure (SMILES) | activity change, negative = cytotoxicity
21 | CCCOCC(C)OCC(C)O (stereo not given) | 3%
22 | NCCN1CCNC1=O | 0.943%
23 | CCCCCCCCCCCCCCC | 2.32%
24 | CC(C)CCCC(C)CCCC(C)CCCCC(C)CCCC(C)CCCC(C)C (stereo not given) | 1.31% [at 35.3 µM]
25 | CCCCCCCCCCCCCCCCCC(=O)OCCCCCCCCCCCCCC(C)C | 1.23%
26 | CC(=O)OC(C)(C)C | 0.33%
27 | Nc1ccc2cc(S(=O)(=O)O)ccc2c1 | 2.27%
28 | OCCN1C[C@H](O)[C@@H](O)[C@H](O)[C@H]1CO | 3.93% [at 35.3 µM]
29 | C=CC(=O)OCCCCCC | 1.08%
30 | C1CCCCCCCCCCC1 | 3.08% [at 15.8 µM]
31 | CC(C)(C)OC(=O)N1C[C@@H](F)C[C@H]1C(=O)O | 0.135%
32 | COc1cc(C)cc(O)c1 | 1.14%
33 | c1ccc(CCCc2ccccn2)cc1 | -4.41%
34 | Cc1nccn1CC1CCc2c(c3ccccc3n2C)C1=O (stereo not given) | -5.42% [at 35.3 µM]
35 | Fc1ccccc1-c1ccccc1 | 1.32%
36 | Cc1c(F)cc2c(=O)c(C(=O)O)cn3c2c1CCC3C (stereo not given) | 0.491% [at 35.3 µM]
37 | CCc1cc(S(=O)(=O)O)c2cc(C(C)C)cccc1-2 | 2.4% [at 35.3 µM]
38 | COC(=O)[C@H]1[C@H]2C[C@@H]3c4[nH]c5cc(OC)ccc5c4CCN3C[C@H]2C[C@@H](OC(=O)COc2ccc(OC)cc2)[C@@H]1OC | 2.84% [at 35.3 µM]
39 | COc1ccc(NC(C)=O)cc1 | 0.382%
40 | C(=C(c1ccccc1)c1ccccc1)c1ccccc1 | -10.6%
